These results are taken from ChEMBL document CHEMBL1201862, “PubChem BioAssay data set” (2004).

In all, about 57,000 sequences went through this assay and about 3,400 (6%) were called active. Rule as the data show it: active = GI50 up to about 1.1 µM and inactive = higher. A selection follows. Results with a measured potency or affinity are listed apart.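 Cultured in 96-well plates, cells were exposed to test compound for 48 hours across five concentrations. GI50 = concentration required for 50% inhibition of growth.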

In the experiment the test system is UO-31. As to the kind of experiment: NCI tumour cell line growth inhibition, 48 h.
Consider CISPLATIN, CHEMBL11359, for which the GI50 was determined as 3.36 µM.

Substance “[Bis(aminomethyl)dimethylsilane]tetrachloroplatinum(IV), CHEMBL2146190” registered a GI50 of 9.93 µM.

Take “[Bis(aminomethyl)ethylmethylsilane]tetrachloroplatinum(IV), CHEMBL2146192”: the GI50 turned out to be 7.48 µM.

Substance “[Bis(aminomethyl)tetramethylenesilane]dichloropaltinum(II), CHEMBL2146205” showed a GI50 of 22.3 µM.

“[Bis(aminomethyl)dimethylsilane]dichloroplatinum (II), CHEMBL2146201”: the GI50 came out at 55.2 µM.

“[Bis(aminomethyl)diethylsilane]tetrachloroplatinum(IV), CHEMBL2146203” showed a GI50 of 4.43 µM.

On to “[Bis(aminomethyl)pentamethylenesilane]tetrachloropaltinum(IV), CHEMBL2146204”, for which the GI50 is 0.731 µM.

Take “[Bis(aminomethyl)pentamethylenesilane]dichloropaltinum(II), CHEMBL2146202”: the GI50 stood at 3.21 µM.

Substance “mu-(1,7-nanodiamine-N,N')bis-(cis-aminedichloroplatimum (II)), CHEMBL2146215” showed a GI50 of 44.8 µM.

“cis-Bis[[(trimethylsilyl)methyl]amino]tetrachloroplatinum(IV), CHEMBL2146191” displayed a GI50 of 16.2 µM.

Turning to “[Bis(aminomethyl)tetramethylenesilane]tetrachloropaltinum(IV), CHEMBL2146189”, the GI50 was 3.73 µM.
